Assay [1] deals with Protein translocase subunit SecA (Escherichia coli (strain K12)) (UniProt P10408). The assay can be described thus: Assay to Identify E. coli SecA ATPase Inhibitors. The class given is functional. Also on record: scale not given: direction of the effect not stated beside the values. The conditions noted are these: 30 µM.
The target of assay [2] is T1, Ubiquitin-activating enzyme e1, putative (Leishmania donovani (strain BPK282A1)) (UniProt E9BSI1).
T1 sequence (whole entry): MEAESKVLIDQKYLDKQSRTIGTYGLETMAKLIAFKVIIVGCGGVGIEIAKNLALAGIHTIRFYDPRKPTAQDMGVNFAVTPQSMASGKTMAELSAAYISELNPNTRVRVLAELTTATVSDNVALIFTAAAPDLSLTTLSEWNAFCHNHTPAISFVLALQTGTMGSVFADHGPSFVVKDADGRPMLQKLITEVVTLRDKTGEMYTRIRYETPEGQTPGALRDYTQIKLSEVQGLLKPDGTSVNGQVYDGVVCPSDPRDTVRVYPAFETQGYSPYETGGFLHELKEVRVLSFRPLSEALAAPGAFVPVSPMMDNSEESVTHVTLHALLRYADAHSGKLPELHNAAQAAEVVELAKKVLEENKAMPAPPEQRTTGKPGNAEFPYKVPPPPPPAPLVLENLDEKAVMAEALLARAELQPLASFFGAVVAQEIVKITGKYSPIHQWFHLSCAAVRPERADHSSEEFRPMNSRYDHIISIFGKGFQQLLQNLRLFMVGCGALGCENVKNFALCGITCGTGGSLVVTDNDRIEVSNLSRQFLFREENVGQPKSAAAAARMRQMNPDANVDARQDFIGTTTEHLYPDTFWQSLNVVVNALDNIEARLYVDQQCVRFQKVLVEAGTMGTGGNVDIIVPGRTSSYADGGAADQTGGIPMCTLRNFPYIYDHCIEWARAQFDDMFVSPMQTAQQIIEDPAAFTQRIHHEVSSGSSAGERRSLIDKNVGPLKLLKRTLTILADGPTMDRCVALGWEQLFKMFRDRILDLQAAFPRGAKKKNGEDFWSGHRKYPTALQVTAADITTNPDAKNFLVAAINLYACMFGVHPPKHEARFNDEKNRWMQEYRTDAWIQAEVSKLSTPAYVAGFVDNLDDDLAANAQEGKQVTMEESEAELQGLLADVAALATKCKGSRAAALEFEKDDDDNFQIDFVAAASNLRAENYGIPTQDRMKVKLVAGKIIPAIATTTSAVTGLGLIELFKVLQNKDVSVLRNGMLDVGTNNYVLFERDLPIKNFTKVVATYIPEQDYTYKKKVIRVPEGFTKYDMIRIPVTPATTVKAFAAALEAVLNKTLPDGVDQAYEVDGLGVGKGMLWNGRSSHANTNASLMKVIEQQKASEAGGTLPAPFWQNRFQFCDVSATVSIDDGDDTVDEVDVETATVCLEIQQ
The assay can be described thus: Leishmania donovani Ubiquitin Activating Enzyme (LdE1). The class given is functional. Also on record: scale not given: direction of the effect not stated beside the values. The conditions noted are these: 30 µM.

Assay [3] deals with T2, Aspartate--tRNA(Asp/Asn) ligase (Mycobacterium tuberculosis (strain ATCC 25618 / H37Rv)) (UniProt P9WFW3).
T2 sequence (whole entry): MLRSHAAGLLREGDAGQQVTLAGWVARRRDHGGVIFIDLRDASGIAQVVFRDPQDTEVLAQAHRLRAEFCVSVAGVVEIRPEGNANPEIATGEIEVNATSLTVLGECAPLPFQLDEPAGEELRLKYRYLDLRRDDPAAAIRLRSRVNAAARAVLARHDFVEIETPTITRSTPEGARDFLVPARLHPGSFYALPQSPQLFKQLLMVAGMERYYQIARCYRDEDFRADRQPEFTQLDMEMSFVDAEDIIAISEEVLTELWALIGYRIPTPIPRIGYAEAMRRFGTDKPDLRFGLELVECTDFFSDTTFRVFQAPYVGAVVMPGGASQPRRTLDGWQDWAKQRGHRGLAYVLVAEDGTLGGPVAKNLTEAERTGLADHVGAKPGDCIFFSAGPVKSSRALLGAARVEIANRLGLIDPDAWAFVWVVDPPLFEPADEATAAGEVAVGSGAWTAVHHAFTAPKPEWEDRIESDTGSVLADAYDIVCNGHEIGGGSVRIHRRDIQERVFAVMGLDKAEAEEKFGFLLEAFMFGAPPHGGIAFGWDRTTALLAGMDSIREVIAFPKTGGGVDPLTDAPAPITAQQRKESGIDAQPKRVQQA
Kind of assay: Assay for Asp RNA synthetase-1 from Mycobacterium tuberculosis. The conditions noted are these: 30 µM. The class given is functional. Also noted: scale not given: direction of the effect not stated beside the values.

In assay [4] the target is AMP-activated protein kinase, AMPK (Homo sapiens) (UniProt P54646+O43741+P54619+Q9UGJ0+Q9Y478+Q13131+Q9UGI9). Kind of assay: AMP-dependent Kinase enzyme assay. An in vitro enzyme assay that detects ADP turnover that is directly proportional to AMPK activity. This uses naive AMPK that is activated during the assay with MK-8722. The class given is functional. Also on record: scale not given: direction of the effect not stated beside the values. The conditions noted are these: 30 µM.

Assay [5] has as its target Sialic acid-binding Ig-like lectin 9 (Homo sapiens) (UniProt Q9Y336). Kind of assay: Hs-Siglec9 ALPHAscreen SOP 20170721. Also noted: scale not given: direction of the effect not stated beside the values. Particulars: 10 µM. Background: In Alpha technology, singlet oxygen from a donor bead excites a nearby acceptor bead.
In a further assay the test system is Trypanosoma cruzi. Kind of assay: Trypanosoma cruzi phosphomannomutase and mannose-1-phosphate guanylyltransferase assay. The class given is functional. Also noted: scale not given: direction of the effect not stated beside the values. The conditions noted are these: 10 µM.
The target of assay [6] is T3, Arginase-2, mitochondrial (Homo sapiens) (UniProt P78540).
T3 sequence (whole entry): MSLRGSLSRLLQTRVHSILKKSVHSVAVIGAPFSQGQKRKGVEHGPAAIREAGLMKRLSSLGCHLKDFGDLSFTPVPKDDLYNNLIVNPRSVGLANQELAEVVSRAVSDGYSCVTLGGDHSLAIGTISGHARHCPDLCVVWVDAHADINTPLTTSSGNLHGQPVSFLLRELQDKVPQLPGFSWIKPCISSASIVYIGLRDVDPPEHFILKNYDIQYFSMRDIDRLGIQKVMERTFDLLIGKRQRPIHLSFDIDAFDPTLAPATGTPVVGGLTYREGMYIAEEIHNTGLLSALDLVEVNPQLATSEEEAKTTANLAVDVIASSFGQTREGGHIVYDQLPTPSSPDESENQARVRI
Kind of assay: in vitro enzyme assay to detect the production of urea directly proportional to the activity of Arginase II. Also noted: scale not given: in the data most compounds retested in dose-response had high values. The class given is functional. Particulars: 33.3 µM.

The target in assay [7] is T4, Proteasome subunit beta (Trypanosoma cruzi) (UniProt O96673).
T4 sequence (whole entry): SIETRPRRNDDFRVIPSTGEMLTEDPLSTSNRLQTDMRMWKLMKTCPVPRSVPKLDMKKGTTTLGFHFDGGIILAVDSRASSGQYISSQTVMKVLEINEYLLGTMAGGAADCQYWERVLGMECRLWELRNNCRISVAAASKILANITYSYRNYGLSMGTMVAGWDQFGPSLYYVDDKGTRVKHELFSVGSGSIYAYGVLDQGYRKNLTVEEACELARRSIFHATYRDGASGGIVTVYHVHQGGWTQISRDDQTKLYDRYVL
The assay can be described thus: Trypanosoma cruzi proteasome chymotrypsin-like activity (TcProtChymo) assay. The class given is functional. Also on record: scale not given: in the data most compounds retested in dose-response had high values. Particulars: 9.37 µM.

For a further assay, the species on record is Homo sapiens. The assay can be described thus: To identify inhibition of the IFN signalling (Jak-Stat) pathway via expression of an eGFP reporter gene under the control of an IFN-stimulated response element (ISRE) containing MxA promoter. The class given is functional. Also on record: scale not given: direction of the effect not stated beside the values. The conditions noted are these: 30 µM. (In general: Reporter assays use an easily measured gene product as a stand-in for the process of interest.)

Assay [8] deals with Shiga toxin 2 (Escherichia coli O157:H7) (UniProt P09385+P09386). The assay can be described thus: E. coli 0.157:H7 Shiga Toxin SOP - stx2 screening assay. The class given is functional. Also on record: scale not given: direction of the effect not stated beside the values. The conditions noted are these: 30 µM.
Assay [9] deals with T5, Tyrosyl-tRNA synthetase, putative (Trypanosoma cruzi (strain CL Brener)) (UniProt Q4DSP6).
T5 sequence (whole entry): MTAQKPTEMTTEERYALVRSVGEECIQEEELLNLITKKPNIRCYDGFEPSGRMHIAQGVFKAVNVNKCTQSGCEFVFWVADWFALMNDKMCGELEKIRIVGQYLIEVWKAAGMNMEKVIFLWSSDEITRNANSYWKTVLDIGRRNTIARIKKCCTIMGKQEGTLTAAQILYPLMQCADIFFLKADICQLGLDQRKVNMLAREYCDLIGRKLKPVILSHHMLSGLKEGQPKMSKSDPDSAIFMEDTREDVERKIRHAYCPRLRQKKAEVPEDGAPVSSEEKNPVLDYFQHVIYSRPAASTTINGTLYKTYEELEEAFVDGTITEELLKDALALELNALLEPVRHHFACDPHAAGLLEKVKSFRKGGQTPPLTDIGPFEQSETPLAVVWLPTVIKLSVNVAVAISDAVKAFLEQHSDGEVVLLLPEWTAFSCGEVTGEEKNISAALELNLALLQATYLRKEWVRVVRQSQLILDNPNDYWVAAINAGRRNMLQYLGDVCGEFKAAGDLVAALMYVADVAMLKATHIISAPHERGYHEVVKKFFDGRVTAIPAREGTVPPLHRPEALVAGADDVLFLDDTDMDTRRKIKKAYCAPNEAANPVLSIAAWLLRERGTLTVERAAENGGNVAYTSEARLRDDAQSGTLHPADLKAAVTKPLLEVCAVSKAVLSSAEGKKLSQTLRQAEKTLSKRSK
Kind of assay: Trypanosoma cruzi tyrosyl tRNA synthetase (TcYRS) _High Tyrosine SOP. The class given is functional. Also noted: scale not given: in the data most compounds retested in dose-response had high values. Particulars: 30 µM.

Assay [10] deals with T5, Tyrosyl-tRNA synthetase, putative (Trypanosoma cruzi (strain CL Brener)). Kind of assay: Trypanosoma cruzi tyrosyl tRNA synthetase (TcYRS) SOP. The class given is functional. Also on record: scale not given: direction of the effect not stated beside the values. The conditions noted are these: 30 µM.
Assay [11] concerns the target Chromo domain-containing protein 1 (Saccharomyces cerevisiae (strain ATCC 204508 / S288c) (Baker's yeast)) (UniProt P32657). Kind of assay: ScCHD-1 Enzyme Inhibition Assay. The class given is functional. Also on record: scale not given: in the data most compounds retested in dose-response had high values. The conditions noted are these: 30 µM.
The target in assay [12] is T6, Methionyl-tRNA synthetase, putative (Leishmania donovani (strain BPK282A1)) (UniProt E9BF75).
T6 sequence (whole entry): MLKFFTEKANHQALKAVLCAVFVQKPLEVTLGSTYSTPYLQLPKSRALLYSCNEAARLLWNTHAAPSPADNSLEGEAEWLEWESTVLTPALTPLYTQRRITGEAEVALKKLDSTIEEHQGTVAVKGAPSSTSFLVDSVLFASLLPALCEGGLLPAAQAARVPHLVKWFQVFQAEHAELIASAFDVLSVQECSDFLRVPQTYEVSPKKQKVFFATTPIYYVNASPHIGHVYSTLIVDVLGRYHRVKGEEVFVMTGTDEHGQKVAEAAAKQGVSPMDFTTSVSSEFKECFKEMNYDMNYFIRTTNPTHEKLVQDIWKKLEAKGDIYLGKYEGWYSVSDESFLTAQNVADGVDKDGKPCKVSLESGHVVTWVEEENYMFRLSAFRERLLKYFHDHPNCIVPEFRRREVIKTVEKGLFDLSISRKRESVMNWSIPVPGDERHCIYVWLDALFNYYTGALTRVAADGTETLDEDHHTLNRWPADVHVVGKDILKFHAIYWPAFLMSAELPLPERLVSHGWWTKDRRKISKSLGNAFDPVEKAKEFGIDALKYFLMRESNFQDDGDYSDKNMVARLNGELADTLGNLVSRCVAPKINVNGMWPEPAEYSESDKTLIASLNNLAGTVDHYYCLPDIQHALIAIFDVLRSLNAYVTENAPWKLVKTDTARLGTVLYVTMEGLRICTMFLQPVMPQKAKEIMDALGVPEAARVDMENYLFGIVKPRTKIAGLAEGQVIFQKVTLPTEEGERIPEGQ
Kind of assay: Leishmania donovani Methionine tRNA synthetase (LdMetRS):v7. Dose response assay. The class given is functional. Also noted: conc 80 nM, time 150 minutes.

For some of these results: Results with a measured potency or affinity are listed apart.

Consider three compounds from ChEMBL document CHEMBL3988442, “University of Dundee, Small-Polar-MMV Screening Library” (2021).

Protein translocase subunit SecA (Escherichia coli (strain K12)), sequence (P10408 whole entry): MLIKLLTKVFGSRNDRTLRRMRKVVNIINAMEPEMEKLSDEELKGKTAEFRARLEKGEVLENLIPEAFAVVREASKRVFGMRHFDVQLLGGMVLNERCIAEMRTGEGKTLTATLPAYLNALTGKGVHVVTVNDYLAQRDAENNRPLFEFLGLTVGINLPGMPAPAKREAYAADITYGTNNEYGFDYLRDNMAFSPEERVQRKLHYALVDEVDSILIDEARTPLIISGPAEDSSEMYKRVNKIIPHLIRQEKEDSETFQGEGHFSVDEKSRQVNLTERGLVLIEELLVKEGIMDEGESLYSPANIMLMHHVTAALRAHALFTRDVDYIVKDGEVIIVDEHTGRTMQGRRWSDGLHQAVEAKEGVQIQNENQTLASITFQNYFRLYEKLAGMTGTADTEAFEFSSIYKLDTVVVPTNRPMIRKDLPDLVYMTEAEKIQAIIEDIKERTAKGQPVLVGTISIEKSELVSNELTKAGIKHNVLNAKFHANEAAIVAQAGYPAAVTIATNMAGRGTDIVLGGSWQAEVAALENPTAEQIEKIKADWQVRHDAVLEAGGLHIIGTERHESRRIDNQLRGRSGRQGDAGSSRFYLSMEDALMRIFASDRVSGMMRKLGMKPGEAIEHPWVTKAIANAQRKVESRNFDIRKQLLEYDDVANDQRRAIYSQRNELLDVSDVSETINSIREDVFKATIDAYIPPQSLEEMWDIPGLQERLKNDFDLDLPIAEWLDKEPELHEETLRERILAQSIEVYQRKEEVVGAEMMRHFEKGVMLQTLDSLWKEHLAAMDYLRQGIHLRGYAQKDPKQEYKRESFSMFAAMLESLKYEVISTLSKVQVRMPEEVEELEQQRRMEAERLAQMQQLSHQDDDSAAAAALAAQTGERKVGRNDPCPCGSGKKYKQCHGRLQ
Sialic acid-binding Ig-like lectin 9 (Homo sapiens), sequence (Q9Y336 whole entry): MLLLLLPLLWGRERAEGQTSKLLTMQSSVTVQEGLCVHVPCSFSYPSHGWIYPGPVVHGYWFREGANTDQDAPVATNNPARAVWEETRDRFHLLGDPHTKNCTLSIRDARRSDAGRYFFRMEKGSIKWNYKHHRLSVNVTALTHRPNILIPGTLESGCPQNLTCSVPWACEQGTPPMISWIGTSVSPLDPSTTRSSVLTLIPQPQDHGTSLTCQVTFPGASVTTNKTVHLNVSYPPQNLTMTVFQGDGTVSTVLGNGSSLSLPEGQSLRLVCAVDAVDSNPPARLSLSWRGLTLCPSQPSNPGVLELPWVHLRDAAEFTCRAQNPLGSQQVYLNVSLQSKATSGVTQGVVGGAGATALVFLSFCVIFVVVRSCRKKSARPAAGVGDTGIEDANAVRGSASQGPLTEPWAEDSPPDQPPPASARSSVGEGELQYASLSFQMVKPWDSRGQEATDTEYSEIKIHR
Chromo domain-containing protein 1 (Saccharomyces cerevisiae (strain ATCC 204508 / S288c) (Baker's yeast)), sequence (P32657 whole entry, the tested form may be a part): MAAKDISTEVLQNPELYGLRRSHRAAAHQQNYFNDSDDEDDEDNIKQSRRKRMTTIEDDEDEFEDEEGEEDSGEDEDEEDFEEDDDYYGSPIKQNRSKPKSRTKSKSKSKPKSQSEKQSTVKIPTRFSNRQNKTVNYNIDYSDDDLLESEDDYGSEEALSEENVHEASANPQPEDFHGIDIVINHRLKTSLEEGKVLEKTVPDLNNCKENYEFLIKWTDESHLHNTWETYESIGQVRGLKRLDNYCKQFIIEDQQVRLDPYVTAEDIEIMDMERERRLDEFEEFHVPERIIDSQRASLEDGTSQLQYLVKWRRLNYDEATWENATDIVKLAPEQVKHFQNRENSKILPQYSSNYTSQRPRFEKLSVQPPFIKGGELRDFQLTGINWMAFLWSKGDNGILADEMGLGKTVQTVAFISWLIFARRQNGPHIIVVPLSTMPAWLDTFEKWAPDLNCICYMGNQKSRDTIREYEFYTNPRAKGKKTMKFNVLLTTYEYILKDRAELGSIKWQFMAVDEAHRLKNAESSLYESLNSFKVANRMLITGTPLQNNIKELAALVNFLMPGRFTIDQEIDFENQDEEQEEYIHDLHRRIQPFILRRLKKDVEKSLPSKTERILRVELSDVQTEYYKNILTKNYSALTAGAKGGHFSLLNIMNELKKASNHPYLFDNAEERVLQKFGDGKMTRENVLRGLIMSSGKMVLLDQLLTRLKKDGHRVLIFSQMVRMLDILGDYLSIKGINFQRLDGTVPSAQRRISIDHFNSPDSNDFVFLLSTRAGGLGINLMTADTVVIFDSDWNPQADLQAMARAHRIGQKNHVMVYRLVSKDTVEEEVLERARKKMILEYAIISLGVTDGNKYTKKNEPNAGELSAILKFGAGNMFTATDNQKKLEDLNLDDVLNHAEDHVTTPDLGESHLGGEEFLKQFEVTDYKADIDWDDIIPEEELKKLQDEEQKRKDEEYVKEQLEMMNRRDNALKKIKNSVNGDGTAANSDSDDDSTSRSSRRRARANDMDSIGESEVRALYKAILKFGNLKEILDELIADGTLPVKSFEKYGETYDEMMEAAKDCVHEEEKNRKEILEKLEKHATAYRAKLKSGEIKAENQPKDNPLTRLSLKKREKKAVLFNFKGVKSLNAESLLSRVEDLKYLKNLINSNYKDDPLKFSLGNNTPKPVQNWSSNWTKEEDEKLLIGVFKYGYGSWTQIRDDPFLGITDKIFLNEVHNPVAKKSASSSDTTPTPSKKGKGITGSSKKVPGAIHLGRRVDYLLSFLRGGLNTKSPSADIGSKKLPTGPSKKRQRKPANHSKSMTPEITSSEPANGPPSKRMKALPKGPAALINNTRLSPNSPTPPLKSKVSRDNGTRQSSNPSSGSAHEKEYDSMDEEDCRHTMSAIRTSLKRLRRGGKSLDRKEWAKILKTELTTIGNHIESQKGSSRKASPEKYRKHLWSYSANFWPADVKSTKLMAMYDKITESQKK

In the case of `Cc1n[nH]c2c1C(c1cnn(C)c1)SCC(=O)N2` (stereo not drawn), the Percent Effect is -5.19% in assay [1]; 1.33% in [2]; -2.64% in assay [3]; 11.3% in assay [4]; 3.08% in assay [5]; -2.16% in the assay on Trypanosoma cruzi. In addition, the Percent Effect is -11.4% in assay [6]; 11.8% in assay [7]; 6.26% in the assay filed under Homo sapiens; -3.86% in [8]; 3.17% in assay [9]; 12.8% in assay [10]. Besides, the Percent Effect in assay [11] was -9.44%.
Turning to `Cc1cccc(CN2CC[C@@H]3[C@@H]2CCN3C(=O)c2cnoc2C)n1`, the Percent Effect in [1] was -3.21%; in assay [2], 10.8%; in assay [3] it was -2.46%; in assay [4], -5.71%; in [5] it was -1.95%; with Trypanosoma cruzi, 5.27%. Moreover, the Percent Effect in assay [6] came to 34.2%; in assay [7], 10.7%; in the assay listed under Homo sapiens, 7.71%; in assay [8], 5.3%; in [9] it was 3.96%; in assay [10], 15.8%. Further, the Percent Effect in [11] is -1.59%.
For the compound `Cc1cc(Cl)cc(Cl)c1O`, the PXC50 in [12] (MAX_EFFECT 7.127429806) and in [12] (MAX_EFFECT 14.63878327) was less than 3 throughout.
